Composite z-score, composite Z-score and z-score data for five compounds are collected here from PubChem BioAssay.

Calls of active or inactive are those of the source.

For one experiment, the target named is Albumin (Bos taurus) (UniProt P02769). The experiment can be described thus: bovine serum albumin binders on microarray, profiling panel, artefact control for SMM control protein annotation, biochemical, small-molecule microarray, Alexa647 label, 635/667 nm fluorescence (AID 1118).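 Also: score merges 667 nm emission intensity and signal-to-noise per printed compound spot.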 To be noted: BSA-A647 binding, fluorescence 635 nm, higher = more signal.
Sequence of Albumin (Bos taurus) (P02769 whole entry, looked up): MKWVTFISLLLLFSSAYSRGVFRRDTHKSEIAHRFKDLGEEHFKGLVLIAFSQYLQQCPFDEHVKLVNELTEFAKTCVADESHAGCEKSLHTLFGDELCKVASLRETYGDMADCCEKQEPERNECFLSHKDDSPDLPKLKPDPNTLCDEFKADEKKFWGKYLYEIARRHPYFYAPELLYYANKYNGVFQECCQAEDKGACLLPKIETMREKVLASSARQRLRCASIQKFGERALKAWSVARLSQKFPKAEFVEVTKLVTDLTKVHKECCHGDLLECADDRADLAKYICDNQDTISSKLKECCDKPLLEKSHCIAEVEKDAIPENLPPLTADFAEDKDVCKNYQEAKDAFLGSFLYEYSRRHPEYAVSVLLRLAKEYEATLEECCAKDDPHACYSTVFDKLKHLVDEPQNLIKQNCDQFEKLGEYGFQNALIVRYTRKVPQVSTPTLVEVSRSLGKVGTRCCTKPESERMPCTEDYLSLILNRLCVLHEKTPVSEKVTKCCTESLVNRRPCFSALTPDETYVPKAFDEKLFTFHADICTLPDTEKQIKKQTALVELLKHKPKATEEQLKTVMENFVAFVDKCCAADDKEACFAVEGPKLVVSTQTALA
A short description of experiment [1]: small-molecule microarray binders of probe aXIP, primary screen, biochemical, NeuroSMM set, 635/667 nm fluorescence (AID 1119).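 Also: probe is the protein aXip251-270 applied at 1 µg/mL to compound-printed slides; binding of probe to printed compounds measured as 667 nm fluorescence plus signal to noise.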 The note with it: higher = more signal, called active from +8 up or from −8 down.
Experiment [2] is described as follows: small-molecule binders of probe aNOTCH3, primary screen, biochemical, small-molecule microarray, 635/667 nm fluorescence (AID 1120).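 Also: probe is a biotin-tagged antibody raised against NOTCH3 rather than NOTCH3 protein; score merges spot fluorescence near 667 nm with spot signal to noise.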 To be noted: higher = more signal.
Experiment [3] in a line: small-molecule binders of probe aNOTCH2, primary screen, biochemical, small-molecule microarray, 635/667 nm fluorescence (AID 1121).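 Also: score merges feature fluorescence read at 667 nm with its signal to noise.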 The note with it: higher = more signal.
The target of experiment [4] is Carbonic anhydrase 2 (Homo sapiens) (UniProt P00918). The experiment in a line: CAII small-molecule binders, profiling panel, biochemical, small-molecule microarray, Alexa647-labelled CAII (AID 1122). The note with it: CAII-A647 binding fluorescence, higher = more signal.
Experiment [5] can be described thus: COS7 lysate on small-molecule microarray, probe aHis, 635 nm (AID 1123).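 Also: z-score combines 667nm fluorescence intensity with signal-to-noise per printed compound spot.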 The note with it: COS7 cell lysate, fluorescence, higher = more signal.
A short description of experiment [6]: compound binding in COS7 lysate, probe aLAP1, primary screen, cell lysate, small-molecule microarray (AID 1124).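 Also: lysate comes from COS7 cells expressing LAP1 and is applied at 0.3 µg/mL; score merges spot fluorescence near 667 nm with signal-to-noise over triplicate slides.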 The note with it: probe aLAP1, fluorescence, higher = more signal.
A further experiment deals with Sam68 (KHDRBS1). The experiment in a line: Sam68 small-molecule binders, primary screen, biochemical, small-molecule microarray, 635 nm fluorescence (AID 1125).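 Also: score merges 667 nm channel intensity with signal to noise over triplicate slides.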 To be noted: small-molecule microarray binding, higher = more signal.
Experiment [7] relates to Chordin-like protein 2 (CHRDL2). The experiment can be described thus: CHRDL2 small-molecule binders, primary screen, biochemical, small-molecule microarray, 635 nm fluorescence (AID 1126).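 Also: printed compound slides probed with Chrdl2 protein at 4 µg/mL for 1 h at 4 C; score merges 667 nm emission intensity with signal to noise over three replicate slides.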 The note with it: small-molecule microarray binding, fluorescence 635 nm; higher = more signal.
Experiment [8] has as its target Concanavalin-A (Canavalia ensiformis) (UniProt P02866). The experiment can be described thus: ConA small-molecule binders, primary screen, artefact control for SMM control protein annotation, biochemical, small-molecule microarray, Alexa647 label, 635 nm (AID 1127).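 Also: z combines 667 nm emission intensity with signal-to-noise across three replicate slides.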 To be noted: ConA-A647 binding fluorescence, higher = more signal.
Experiment [9] can be described thus: anti-His antibody binders, primary screen, artefact control for SMM control protein annotation, biochemical, small-molecule microarray, 635 nm fluorescence (AID 1128).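 Also: score merges feature fluorescence with signal-to-noise for each printed compound spot.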 To be noted: anti-His Alexa647 antibody binding, higher = more signal.
The test system of experiment [10] is Human papillomavirus type 1a E7 protein (residues 1-88). The experiment in a line: HPV1a E7 small-molecule binders, primary screen, biochemical, small-molecule microarray, residues 1-88, 635 nm (AID 1129). The note with it: small-molecule microarray binding, fluorescence 635 nm; higher = more signal.
For experiment [11], the target named is Focal adhesion kinase 1 (Homo sapiens) (UniProt Q05397). The experiment can be described thus: small-molecule microarray binders of FAK, primary screen, biochemical, 635/667 nm fluorescence, BSA, DTT (AID 1130).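 Also: composite of spot emission at 667 nm and signal to noise over triplicate slides.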 The note with it: PTK2 binding, 635 nm fluorescence, higher = more signal.
Sequence of Focal adhesion kinase 1 (Homo sapiens) (Q05397 whole entry, looked up): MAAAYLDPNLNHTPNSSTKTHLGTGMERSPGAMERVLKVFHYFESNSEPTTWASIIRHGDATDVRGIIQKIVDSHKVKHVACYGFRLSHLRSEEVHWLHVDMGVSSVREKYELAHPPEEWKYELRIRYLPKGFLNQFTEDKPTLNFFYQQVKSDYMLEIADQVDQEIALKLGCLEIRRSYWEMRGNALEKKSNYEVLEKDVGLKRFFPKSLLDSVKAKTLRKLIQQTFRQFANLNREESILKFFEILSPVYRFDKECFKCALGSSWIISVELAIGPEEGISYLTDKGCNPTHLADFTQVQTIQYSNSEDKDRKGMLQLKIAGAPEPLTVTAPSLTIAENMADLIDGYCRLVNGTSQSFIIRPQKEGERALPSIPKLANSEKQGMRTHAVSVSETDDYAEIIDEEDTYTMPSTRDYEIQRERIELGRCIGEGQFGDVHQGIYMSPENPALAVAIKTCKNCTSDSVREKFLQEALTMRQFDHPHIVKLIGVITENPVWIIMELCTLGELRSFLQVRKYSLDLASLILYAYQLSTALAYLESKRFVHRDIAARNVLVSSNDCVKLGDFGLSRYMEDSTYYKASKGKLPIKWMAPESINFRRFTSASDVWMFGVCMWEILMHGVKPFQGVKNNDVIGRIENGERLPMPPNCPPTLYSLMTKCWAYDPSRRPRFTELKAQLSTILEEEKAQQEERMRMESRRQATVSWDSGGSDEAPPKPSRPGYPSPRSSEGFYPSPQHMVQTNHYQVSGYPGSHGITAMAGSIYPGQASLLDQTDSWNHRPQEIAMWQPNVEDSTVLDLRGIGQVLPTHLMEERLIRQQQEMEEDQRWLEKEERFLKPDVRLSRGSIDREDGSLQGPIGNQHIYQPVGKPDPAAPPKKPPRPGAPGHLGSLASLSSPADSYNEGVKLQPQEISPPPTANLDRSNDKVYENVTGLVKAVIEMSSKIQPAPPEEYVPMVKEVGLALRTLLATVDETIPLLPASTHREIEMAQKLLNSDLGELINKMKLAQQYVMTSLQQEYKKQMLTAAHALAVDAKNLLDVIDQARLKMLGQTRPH
The subject of experiment [12] is Fibrinogen (Alexa647-labelled). The experiment in a line: fibrinogen binders on compound microarrays, profiling panel, artefact control for SMM control-protein annotation, biochemical, small-molecule microarray, 635/667 nm fluorescence (AID 1131).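 Also: z-score merges 667 nm fluorescence with per-spot signal-to-noise over triplicate slides.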 The note with it: fibrinogen-A647 binding fluorescence, higher = more signal.
Experiment [13] addresses Follistatin (Homo sapiens) (UniProt P19883). The experiment in a line: follistatin binders on small-molecule microarrays, primary screen, biochemical, small-molecule microarray, 635/667 nm fluorescence (AID 1132). The note with it: FST binding, 635 nm fluorescence, higher = more signal.
Experiment [14] concerns the target Fibroblast growth factor 2 (Homo sapiens) (UniProt P09038). The experiment in a line: FGF2 binders on small-molecule microarrays, primary screen, biochemical, small-molecule microarray, 635/667 nm fluorescence (AID 1133). To be noted: small-molecule microarray binding, FGF2, fluorescence 635/667; higher = more signal.
Experiment [15] can be described thus: mitochondrial membrane potential change in A549 cells, profiling panel, cell-based, JC-1 fluorescence, basal, 24 h, 100 nL (AID 1138).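 Also: A549 lung adenocarcinoma cells under basal conditions with no added stimulus; test concentration not given here.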 The note with it: higher = more signal.
The next experiment deals with Lefty1. The experiment can be described thus: Lefty1 binders on small-molecule microarrays, primary screen, biochemical, small-molecule microarray, 635/667 nm fluorescence (AID 1139). The note with it: small-molecule microarray binding, fluorescence 635/667; higher = more signal.
Experiment [16] relates to wheat germ agglutinin (Triticum aestivum), Alexa647-labelled. The experiment in a line: wheat germ agglutinin binders on compound microarrays, profiling panel, artefact control for SMM control-protein annotation, biochemical, small-molecule microarray, 635/667 nm fluorescence (AID 1140).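 Also: score merges 667 nm feature emission with signal to noise over triplicate slides.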 To be noted: WGA-A647 binding, 635 nm fluorescence, higher = more signal.
Experiment [17] addresses Luciferin 4-monooxygenase (Photinus pyralis) (UniProt P08659). The experiment in a line: firefly luciferase enzyme inhibitors, primary screen, biochemical, luminescence, purified enzyme, 2006 set (AID 1141).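 Also: cell-free assay with purified firefly luciferase at 100 ng per well in PBS; test concentration not given here.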 To be noted: SteadyGlo luminescence, 30 min, higher = more signal, called active from +8 up or from −8 down.

Sequence of Fibroblast growth factor 2 (Homo sapiens) (P09038 whole entry, looked up): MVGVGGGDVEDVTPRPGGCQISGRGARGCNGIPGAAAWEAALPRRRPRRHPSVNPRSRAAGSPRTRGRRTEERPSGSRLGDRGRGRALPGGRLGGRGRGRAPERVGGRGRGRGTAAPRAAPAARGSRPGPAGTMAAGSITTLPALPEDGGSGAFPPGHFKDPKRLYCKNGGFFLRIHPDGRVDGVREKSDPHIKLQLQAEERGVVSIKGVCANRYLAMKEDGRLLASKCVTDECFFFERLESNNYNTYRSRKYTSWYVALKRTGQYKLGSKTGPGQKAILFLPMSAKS
Sequence of Follistatin (Homo sapiens) (P19883 whole entry, looked up): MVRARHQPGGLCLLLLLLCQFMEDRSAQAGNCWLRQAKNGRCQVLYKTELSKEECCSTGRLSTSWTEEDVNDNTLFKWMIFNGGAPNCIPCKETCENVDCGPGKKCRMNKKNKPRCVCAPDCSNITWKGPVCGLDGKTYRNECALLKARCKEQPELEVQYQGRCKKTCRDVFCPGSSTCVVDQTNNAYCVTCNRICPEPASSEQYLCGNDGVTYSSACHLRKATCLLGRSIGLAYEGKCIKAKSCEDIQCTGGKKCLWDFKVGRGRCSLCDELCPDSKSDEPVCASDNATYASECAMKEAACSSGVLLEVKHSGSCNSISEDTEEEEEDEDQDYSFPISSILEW
Sequence of Concanavalin-A (Canavalia ensiformis) (P02866 whole entry, looked up): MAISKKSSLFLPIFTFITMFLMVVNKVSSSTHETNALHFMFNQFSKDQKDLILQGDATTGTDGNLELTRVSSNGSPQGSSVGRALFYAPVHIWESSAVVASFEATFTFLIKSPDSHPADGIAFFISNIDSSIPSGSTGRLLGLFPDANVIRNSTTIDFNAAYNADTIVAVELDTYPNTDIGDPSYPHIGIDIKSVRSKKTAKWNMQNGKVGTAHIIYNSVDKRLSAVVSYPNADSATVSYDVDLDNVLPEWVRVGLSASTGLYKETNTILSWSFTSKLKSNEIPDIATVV
Sequence of Luciferin 4-monooxygenase (Photinus pyralis) (P08659 whole entry, looked up): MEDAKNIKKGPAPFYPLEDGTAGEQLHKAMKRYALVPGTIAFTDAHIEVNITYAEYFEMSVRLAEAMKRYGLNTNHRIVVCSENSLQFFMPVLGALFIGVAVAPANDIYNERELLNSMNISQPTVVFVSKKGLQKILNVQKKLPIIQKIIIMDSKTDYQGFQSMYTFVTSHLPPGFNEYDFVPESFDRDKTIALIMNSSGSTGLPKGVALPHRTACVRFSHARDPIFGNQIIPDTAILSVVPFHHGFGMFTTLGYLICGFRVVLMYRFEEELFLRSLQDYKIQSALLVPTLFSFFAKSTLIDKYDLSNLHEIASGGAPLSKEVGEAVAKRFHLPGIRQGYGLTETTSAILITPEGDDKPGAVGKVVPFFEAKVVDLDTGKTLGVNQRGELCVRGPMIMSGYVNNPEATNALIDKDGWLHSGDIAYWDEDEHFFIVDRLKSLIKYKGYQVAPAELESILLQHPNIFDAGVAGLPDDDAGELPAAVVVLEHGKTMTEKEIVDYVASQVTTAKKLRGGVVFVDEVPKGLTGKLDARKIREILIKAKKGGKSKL

Turning to `O=C(Cc1ccccc1)[C@H]1C2C=CCCC(c3ccccc3)=C2CN1Cc1ccccc1` (stereo not given in full), the composite z-score with Albumin (Bos taurus) was -0.567; in experiment [2] it was -0.166; in experiment [3] it was -0.179; in experiment [4], -0.302; in experiment [5] it was -0.328; in [6], 0.0448. In addition, the composite z-score in the experiment with Sam68 (KHDRBS1) is -0.299; in experiment [7] it was 0.23; in experiment [8], -0.22; in [9], -0.162; in experiment [10], -0.304; in [11], -0.241. The composite z-score in experiment [12] is -0.0983; in experiment [13] it was 0.436; in experiment [14], 0.869; with Lefty1, -0.519; in experiment [16], -0.394. The composite Z-score in [1] is -0.041 (inactive). Moreover, the z-score was 1.77 in experiment [15] and -1.06 (inactive) in experiment [17].
With `COc1cc2c(cc1O)C(c1ccc(CN3CCCC3)cc1)N(Cc1cc3c(cc1Br)OCO3)CC2` (stereo not given), the composite z-score in the experiment with Albumin (Bos taurus) was 0.905; in experiment [2], -0.0089; in [3], -0.102; in experiment [4] it was 0.891; in experiment [5], 0.796; in experiment [6], 0.119. The composite z-score in the experiment with Sam68 (KHDRBS1) was -0.521; in [7], -0.0867; in experiment [8], 0.655; in experiment [9] it was -0.381; in experiment [10] it was -0.367; in [11], 0.171. Also, the composite z-score in [12] was 0.516; in experiment [13] it was 0.0395; in [14], -0.73; with Lefty1, -0.268; in experiment [16] it was 0.688. The composite Z-score in experiment [1] was 0.0698 (inactive). Further, the values for the z-score in experiment [15] and in [17] were 1.11 and -1.37 (inactive), respectively.
For `CCCCC(=C=CC[C@H](O)c1ccc(OCCO)cc1)CCO`, the composite z-score with Albumin (Bos taurus) was 0.837; in experiment [2], -0.121; in experiment [3], -0.0795; in experiment [4] it was 0.694; in experiment [5] it was 1.55; in [6] it was 0.251. Also, the composite z-score in the experiment on Sam68 (KHDRBS1) was 0.195; in experiment [7], -1.13; in [8], -0.727; in experiment [9] it was -0.582; in experiment [10] it was 0.0547; in experiment [11] it was 0.0832. The composite z-score in experiment [12] was -1.64; in experiment [13], -0.232; in [14], -0.674; in the experiment with Lefty1, 0.282; in [16], 0.717. Further, in experiment [1], the composite Z-score was 0.0311 (inactive). The figures for the z-score in experiment [15] and in experiment [17] were 0.25 and -0.98 (inactive), respectively.
For `CCCN1C(=O)[C@@]2(Cc3ccccc31)N=C(c1ccc(OCCCO)cc1)O[C@H]2c1ccccc1`, the composite z-score with Albumin (Bos taurus) was -0.324; in experiment [2], 0.0916; in experiment [3], 0.0118; in [4], 0.523; in [5] it was 1.88; in experiment [6] it was 0.587. For the same compound, the composite z-score in the experiment with Sam68 (KHDRBS1) was found to be 1.31; in [7] it was 0.201; in [8] it was 1.13; in experiment [9], 0.293; in [10], 1.17; in [11] it was 0.881. Also, the composite z-score in [12] is 0.829; in experiment [13], 1.23; in experiment [14] it was 1.31; in the experiment with Lefty1, 0.256; in experiment [16], 0.801. Besides, the composite Z-score in experiment [1] is 0.953 (inactive). For the same compound, the values for the z-score in experiment [15] and in [17] were 1.69 and -3.25 (inactive), respectively.
For `CCOC(=O)C=Cc1cccc(C)c1O`, the composite z-score is -0.268 in the experiment with Albumin (Bos taurus); -0.0881 in [2]; -0.114 in experiment [3]; 0.422 in [4]; -0.15 in [5]; 0.514 in experiment [6]. In addition, the composite z-score in the experiment with Sam68 (KHDRBS1) is -0.0261; in experiment [7], -0.0961; in experiment [8], 0.0646; in experiment [9], 0.0346; in [10], -0.0448; in experiment [11] it was 0.617. Further, the composite z-score in [12] was 0.252; in [13], 0.208; in [14], 0.0326; with Lefty1, -0.0408; in [16] it was -0.399. Besides, in experiment [1], the composite Z-score was -0.352 (inactive). Besides, the z-score in experiment [15] was -1.56; in experiment [17], -9.24 (active).
